Among all 290,000 compounds or so, about 3,000 (1%) were called active. No stated cut-off is given here; in the data, active means inhibition mostly above about 36% (no sharp cut-off); inactive means mostly below about 34%. For the sample, actives were picked, then their nearest neighbours and some compounds at random.
Test: NOD1 signaling inhibitors, primary screen, cell-based, luminescence, uHTS (AID 1578);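 further: HEK-293T reporter cells stimulated with the NOD1 agonist gamma-tri-DAP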
Settings: NOD1-driven NF-kB luciferase reporter cells, at 4 µM, active compounds read high

Compound | inhibition
CCOc1ccc(NC(=O)C2CCCN(S(=O)(=O)c3cnc[nH]3)C2)cc1 (stereo not given) | -9.3% (inactive)
COc1ccc(NC(=O)CN2C(=O)NC(C)(c3ccccc3)C2=O)cc1Cl (stereo not given) | -50.5% (inactive)
O=C1C(N2CCOCC2)=C(n2nnc3ccccc32)C(=O)c2ccccc21 | 101% (active)
CCc1cccc2c(C(=O)COC(=O)c3ccccc3)c[nH]c12 | -19.8% (inactive)
CCc1ccc(C2CC(=O)Nc3c2c(=O)nc2c(C)cccn32)cc1 (stereo not given) | -32.6% (inactive)
COc1cc(C=O)ccc1OC(=O)c1ccc(C(C)C)cc1 | -9.5% (inactive)
C=CCSC1=NN2CCS(=O)(=O)N=C2S1 | -14.6% (inactive)
CCOC(=O)CSc1ccc(-c2nc3cc(C)c(C)cc3[nH]2)cn1 | -40.2% (inactive)
c1ccc(OCc2nc3ccccc3s2)cc1 | -39.1% (inactive)
O=C(CC1C(=O)NCCN1Cc1ccc(-c2ccccc2)cc1)NCCCn1ccnc1 (stereo not given) | -4.4% (inactive)
Oc1c(C=NCc2ccc(F)cc2)[nH]c2ccc(Br)c(Cl)c12 | -16.1% (inactive)
CCN1C(=O)c2ccccc2Sc2ccc(C(=O)NC(C)C)cc21 | 0.6% (inactive)
O=C(NNc1ccnc2cc(Cl)ccc12)C1CCCCC1 | 47.5% (active)
O=C(c1ccc(F)cc1)N1CCN(C2=NS(=O)(=O)c3ccccc32)CC1 | -41.6% (inactive)
CC1CCCC(NC(=O)COC(=O)Cc2cn3ccsc3n2)C1C (stereo not given) | 6.7% (inactive)
COc1ccc(S(=O)(=O)N2CCC(C(=O)N[C@@H](C)C(=O)NCc3cccc(OC)c3)CC2)cc1 | -4.9% (inactive)
Cc1ccc(C(=O)Nc2cccc(C(=O)NCc3ccccc3)c2)cc1 | -41.3% (inactive)
Cc1cc(NC(=O)c2cc3ncc(Br)cn3n2)no1 | -40.8% (inactive)
CCOC(=O)C1=C(COC(=O)/C=C/c2ccccc2Cl)NC(=O)NC1C (stereo not given) | -17.4% (inactive)
COc1c(C(=O)NC(=S)Nc2nnn(C)n2)cc2ccccc2c1Br | 29.6% (inactive)
COc1ccc(NC(=O)Cc2c(C)n(C(=O)c3ccc(Cl)cc3)c3ccc(OC)cc23)cc1 | -13.3% (inactive)
Cc1cccc(/C=N/Nc2ccc3ccccc3n2)c1 | 63.5% (active)
CN(C)Cc1nc2c([nH]1)c(=O)n(C)c(=O)n2C | 1.7% (inactive)
C=CCn1c(Sc2nnc(C)s2)nc2c1c(=O)[nH]c(=O)n2C | -4.6% (inactive)

Compound | inhibition
O=C(CN1C(=O)/C(=C/c2ccccc2F)Sc2ccccc21)NCCCN1CCOCC1 | -19.9% (inactive)
CC(=O)Nc1cccc(Cn2cccn2)c1 | 11.3% (inactive)
CC(C)CCN1CCN(Cc2cccc3nonc23)CC1CCO (stereo not given) | -23.9% (inactive)
CCOC(=O)c1[nH]ncc1CN1CCN(Cc2ccccc2)C(CCO)C1 (stereo not given) | -20.2% (inactive)
COC(=O)c1cccc(Cn2cc([N+](=O)[O-])cn2)c1 | -7.1% (inactive)
NC(=O)N1N=C2/C(=C/c3ccccc3)CCCC2C1c1ccccc1 (stereo not given) | -6.2% (inactive)
O=C(CCS(=O)(=O)c1cc2c(cc1Cl)NC(=O)CO2)NCc1ccc(F)cc1 | -25.6% (inactive)
COc1ccc2cc(CCNC(=O)c3cccc([N+](=O)[O-])c3)c(=O)[nH]c2c1 | 45.6% (active)
Cc1nc2ccc(NC(=O)c3ccc(S(=O)(=O)N(C)C)cc3)cc2s1 | -37.4% (inactive)
CCN(C(=O)COc1ccccc1)c1nnc(-c2cccnc2)s1 | -10.9% (inactive)
COc1ccc(C(=O)NCCCc2nc3ccccc3n2Cc2cc(C)ccc2C)cc1OC | -28.5% (inactive)
Cc1cc(C)c(C#N)c(SCC(=O)c2ccccc2)n1 | -26.8% (inactive)
CCN1CCCC1CNC(=O)C(=O)NC1CC1 (stereo not given) | 40.8% (active)
Cc1sc2ncn(CC(=O)NCC(=O)N(C)Cc3ccccc3)c(=O)c2c1C | -12.2% (inactive)
CCOC(=O)c1cnc2c(C)c(Cl)ccc2c1N1CCOCC1 | 14.6% (inactive)
CC(Sc1nc(N)c(NC(=O)c2ccc(Br)o2)c(=O)[nH]1)C(=O)O (stereo not given) | -18.7% (inactive)
C=C1C(=O)O[C@@H]2[C@H]1[C@@H](OC(=O)/C(C)=C/C)C/C(C)=C\C(=O)/C=C(\C)[C@@H]2O | 54.7% (active)
O=C(NCc1nnc(SCC(=O)N2CCCC2)o1)c1ccccc1 | -0.1% (inactive)
Cn1cccc1C(NC(=O)c1ccccc1)C(Cl)(Cl)Cl (stereo not given) | -0.5% (inactive)
Cc1ccc(C2N(c3cccc(Cl)c3)C(=O)N3CCCN23)cc1 (stereo not given) | 4.2% (inactive)
Cc1sc2ncnc(SCC(=O)Nc3nc(-c4ccc(F)c(F)c4)cs3)c2c1C | -40.3% (inactive)
Cn1nnc(NC(=O)c2ccc([N+](=O)[O-])cc2Cl)n1 | 11.3% (inactive)
O=C(CSc1ccc2c(c1)OCCO2)Nc1ccc(N2CCOCC2)cc1 | -37.2% (inactive)
CS(=O)(=O)c1ccc(Cl)c(NC(=O)CCc2ccccc2)c1 | -34.6% (inactive)

Compound | inhibition
Fc1ccc(OCc2nn[nH]n2)c(F)c1 | -9.1% (inactive)
CCN(CC)S(=O)(=O)c1ccc(NS(=O)(=O)c2ccc(F)cc2)cc1 | 9.7% (inactive)
COc1ccccc1NC(=O)C(=O)N/N=C/c1cccs1 | -36% (inactive)
C=C1CCC[C@]2(C)C[C@H]3OC(=O)C(CNCC(OC)OC)[C@H]3CC12 (stereo not given in full) | -18% (inactive)
O=C(CCCN1C(=O)/C(=C/c2cccs2)SC1=S)Nc1cccc(C(=O)O)c1 | -20.6% (inactive)
CN1CCN(c2ncnc3sc(-c4ccccc4)cc23)CC1 | 32% (inactive)
COc1cccc2sc3ccc(C#Cc4ccc(N)cc4)cc3c(=O)c12 | -70% (inactive)
Cc1nc([N+](=O)[O-])c(Br)n1CC(=O)c1ccc(Br)cc1 | 44.8% (inactive)
O=C(Nc1ccc(F)cc1)c1nc[nH]c1C(=O)O | -6.5% (inactive)
Cc1ccccc1OCc1nc2ccccc2c(=O)n1/N=C/c1cccc([N+](=O)[O-])c1 | 80.1% (active)
COCC(C)N1CCC(n2nccc2NC(=O)CCCc2ccccc2)CC1 (stereo not given) | -1.8% (inactive)
CCCC(=O)C1=C(O)C(C(=O)OC)C(C)(C)CC1=NC (stereo not given) | 11.5% (inactive)
Cc1cc(C)c(/C=C(\C#N)C(N)=S)c(C)c1 | 106% (active)
Cc1cccc(CSC(Nc2ccc(F)cc2)=C(C#N)C#N)c1 | 83.7% (active)
CCOC(=O)C1=C(C)n2c(s/c(=C/c3cccc([N+](=O)[O-])c3)c2=O)=NC1c1ccc(O)c(OC)c1 (stereo not given) | 95.3% (active)
COCCn1c(SCc2ccc(OC)c(F)c2)nnc1-c1ccncc1 | -14.1% (inactive)
Cc1cc(C)cc(C(=O)NCc2ccc3c(c2)OCO3)c1 | -31% (inactive)
COC(=O)c1c(C)noc1-c1ccc(Cl)cc1 | -8.4% (inactive)
Cc1cc(C(=O)CSc2nnnn2-c2ccccc2)c(C)n1CCc1ccccc1 | -52.2% (inactive)
O=C(c1ccc(S(=O)(=O)N2CCCC2)cc1)N(Cc1ccco1)C1CCS(=O)(=O)C1 (stereo not given) | -10.9% (inactive)
CCCn1c(SCC(=O)Nc2nnc(C(C)C)s2)nc2c1c(=O)n(C)c(=O)n2C | 34% (inactive)
O=C1c2ccccc2C2=Nc3ccccc3SC(c3ccc(Cl)cc3)C12 (stereo not given) | 74.7% (active)
CCC(C)(C(=O)NC1CCCCC1)N(C(=O)CC1NC(=O)NC1=O)c1c(C)n(C)n(-c2ccccc2)c1=O (stereo not given) | -11.2% (inactive)
CCOC(=O)c1ccccc1NC(=O)CSc1ccc(-c2cccnc2)nn1 | 59.2% (active)

Compound | inhibition
O=C1NC(=S)N/C1=C/c1cccnc1 | 16.2% (inactive)
Cc1ccc(C(=O)Nc2ccc(CC(=O)O)cc2)o1 | -4.8% (inactive)
CC(CC(=O)N(C)C1CCCCC1)S(=O)(=O)c1ccc2c(c1)NC(=O)CO2 (stereo not given) | -10.5% (inactive)
Cn1c(SCC(=O)NCCc2ccccc2)nnc1-c1ccncc1 | -5.8% (inactive)
Cc1cccc(OC(C)C(=O)N2CCCN(C)CC2)c1C (stereo not given) | -5.8% (inactive)
Cc1ccc(NC(=O)c2nc(S(=O)(=O)Cc3ccccc3)ncc2Cl)cc1 | 34.5% (inactive)
COc1ccc(NC(=O)c2ccccc2NC(=O)NC2CCCCC2)cc1 | -14.5% (inactive)
O=C1C(=C2SCCCS2)CC/C1=C\c1ccc(F)cc1 | 76.9% (active)
CC(=O)N1CCOc2cc(S(=O)(=O)NC(C)c3ccccc3)c(Cl)cc21 (stereo not given) | 59.9% (active)
CC(C)c1ccc(C(O)c2nc3ccccc3n2C)cc1 (stereo not given) | 76.4% (active)
Cc1ccc(S[C@@H](CCN2CC[C@H](O)CCC2=O)c2ccccc2)cc1 | -12.3% (inactive)
CCOc1ccc(Nc2nc(NCC(=O)O)nc(N)c2[N+](=O)[O-])cc1 | 0.9% (inactive)
CC(=O)Nc1c(C)cc(S(C)(=O)=O)cc1C | -12.2% (inactive)
CC(=O)Nc1ccc(NC(=O)C2(C)CC2(Cl)Cl)cc1 (stereo not given) | -29.2% (inactive)
COc1ccc(Cl)cc1NC(=O)CCc1nnc2ccc(N3CCC4(CC3)OCCO4)nn12 | 10.7% (inactive)
COc1ccc2c(CSc3nnc(-c4cccnc4)n3-c3ccccc3F)cc(=O)oc2c1 | -12.1% (inactive)
Cc1ccc(/C=N/N(C)C2=NS(=O)(=O)c3ccccc32)cc1 | 5% (inactive)
Cc1ccc(C)c(C(=O)N(C)CC(=O)Nc2ccccc2C(F)(F)F)c1 | 35.4% (inactive)
CC(=O)N1CCc2cc(S(=O)(=O)Nc3ccc(C)cc3)ccc21 | 0% (inactive)
Cc1cc(C)nc(N/N=C/c2ccccc2OCc2ccccc2)n1 | -24.5% (inactive)
Cc1nn(C)c(Nc2ccc(Br)cc2)c1Br | 44.9% (active)
CCCCNS(=O)(=O)c1ccc2nc(SCC(=O)Nc3ccccc3)[nH]c2c1 | -15.3% (inactive)
O=C(NCc1ccccn1)c1cccc(NS(=O)(=O)c2cccc(F)c2)c1 | -15.2% (inactive)

Source: PubChem BioAssay AID1578 (Sanford-Burnham Center for Chemical Genomics, 2009)
